# Measured values published in PubChem BioAssay (NCI).
# This is part of a sample that, as a whole, favours compounds with a hit. Of some 83,000 tested, about 20% had one in any assay.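 For each line, cells grew in 96-well plates with the test compound present at a single concentration for 48 hours.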 A number with no mark means an inactive call. Activity calls are given as the source filed them.
# Tested on: HOP-92 NSCLC
# Assay: NCI-60 one-dose screen, 48 h (100 = growth as untreated, 0 = no growth, -100 = all killed)
# Settings: 10 µM unless noted
# Description: Growth inhibition of the HOP-92 human Non-Small Cell Lung tumor cell line is measured as a screen for anti-cancer activity. Cells are grown in 96 well plates and exposed to the test compound for 48 hours. Compounds are tested at a single concentration, which is 10^-5 M for most compounds. The reported endpoint is percent growth (GI% or GIPRCNT), where numbers from 0 - 100% represent growth inhibition, and numbers from -100% - 0 represent cell death. For example, a value of 40 represents 60% growth inhibition. A value of 0 means no net growth occurred over the course of the experiment. A value of -40 indicates 40% of cells at the beginning of the experiment died by the end of the experiment. A value of -100 means all cells are dead at the end of the experiment.
# NCI-60 Human Tumor Cell Lines Screen was performed using the standard one-dose NCI protocol, which is described in more detail at https://dtp.cancer.gov/discovery_development/nci-60/default.htm.
# Compounds with GIPRCNT values below 10 were considered active. Activity score was based on GIPRCNT using the following formula: […]
# Score is 0 for GIPRCNT values of 100 or above, 50 for GIPRCNT values of 0, and 100 for GIPRCNT values of -100.
row,SMILES,growth
1,CCOC(=O)C1C(=O)NC(C(=O)OCC)(C(=O)OCC)C1CC (stereo not given),98%
2,COc1cccc(/C=N/Nc2nc3ccccc3s2)c1OC,74.5%
3,N#Cc1ncc(-c2ccc(C(F)(F)F)cc2)c(NC2CCCCCC2)n1,-22.6% (active)
4,Cc1cn(C(C=O)OC(C=O)CO)c(=O)[nH]c1=O (stereo not given),104%
5,COc1ccc(-n2cnc3cc(C(=O)N4CCCCC4)ccc32)cc1,95.3%
6,O=C1/C(=C/c2ccccc2O)C(=S)SN1Cc1ccco1,97.7%
7,COc1ccc(C(=O)COc2ccc(/C=C3\Oc4ccc5ccccc5c4C3=O)cc2)cc1,94.9%
8,Nc1ccccc1C#Cc1ccccc1C#Cc1ccc(OCCCCCCOc2ccc(C#Cc3ccccc3C#Cc3ccccc3N)cc2)cc1,88.8%
9,Cc1cc(=O)[nH]c(/C(=N/Nc2ccccc2)C(=O)c2ccc(Cl)cc2)n1,88.7%
10,Cc1cc(=O)oc2cc(OCCn3c(C)nn(-c4ccc(Cl)cc4)c3=O)ccc12,47.4%
11,N/C(=N\c1nc2ccccc2s1)NC(=O)Nc1ccccc1Cl,139%
12,COCCOCCOCCOCCOc1ccc2c(c1)C(=O)c1nc3ncccc3c(=O)n1-2,-18.7% (active)
13,O=C1/C(=C/c2cccc(Cl)c2)CCc2ccccc21,72.6%
14,C(=C1c2ccccc2-c2ccccc21)c1ccccn1,73.4%
15,Nc1nc(Nc2ccccc2SSc2ccccc2Nc2nc(N)nc(-c3ccc(I)cc3)n2)nc(-c2ccc(I)cc2)n1,107%
16,CC(=O)Nc1ccc(C(=O)COc2cccc(/C=C3\CCc4ccccc4C3=O)c2)cc1,70.8%
17,CNc1nc(NC2CCCC2)nc(Sc2ccc(OC)cc2)n1,-42.7% [100 µM] (active)
18,O=C(Nc1nn2c(-c3cc(C(F)(F)F)cc(C(F)(F)F)c3)nnc2s1)C1CCCC1,-24.2% (active)
19,COc1ccc(C(=O)/C=C/c2ccc(C)cc2)cc1OC,52.5%
20,CCCCCN1C(=O)CCC1=O,79.3%

row,SMILES,growth
1,CCOc1cc(/C=C/C(=O)CC(=O)/C=C/c2ccc(OC(=O)CNc3nc4ccc(OC)cc4s3)c(OCC)c2)ccc1OC(=O)CNc1nc2ccc(OC)cc2s1,90.9%
2,CCOC(=O)CCC(=O)O[C@H]1[C@H](O[C@@H]2[C@@H](C)[C@H](O[C@H]3C[C@@](C)(OC)[C@@H](O)[C@H](C)O3)[C@@H](C)C(=O)O[C@H](CC)[C@@](C)(O)[C@H](O)[C@@H](C)C(=O)[C@H](C)C[C@@]2(C)O)O[C@H](C)C[C@@H]1N(C)C,102%
3,CCSc1nc(-c2ccco2)n2nc(-c3ccco3)cc2n1,89.6%
4,CCN(CC)CCCCCCCNc1c2ccc(Cl)cc2nc2ccc(OC)cc12,-62.1% (active)
5,Oc1c(Cl)cc(Oc2cc(Cl)c(O)c(CN3CCOCC3)c2)cc1CN1CCOCC1,79%
6,CC1(C)CC2(C)CC(=O)C1C(C(=O)O)C2C(=O)O (stereo not given),113%
7,C(=C1c2ccccc2-c2ccccc21)c1ccncc1,55.9%
8,O=C(Nc1ccccc1OC(=O)c1ccccc1)c1ccccc1,89.5%
9,O=C(NC1CCCCC1)c1ccc(Nc2ncnc3c2cnn3-c2ccccc2)cc1,37.7%
10,CSc1nc(-c2ccc(O)cc2O)c2c(=O)[nH]c(Nc3ccc(S(=O)(=O)Nc4nc(C)cc(C)n4)cc3)nc2n1,24.6%
11,CN1CCN(c2nc3scc(-c4ccccc4)c3c(=O)[nH]2)CC1,98.5%
12,C=C1CCC2C(C)(COC(=O)CC)C(OC(=O)CC)CCC2(C)C1C/C=C1/C(=O)OCC1OC(=O)CC (stereo not given),-9.73% (active)
13,CCCc1n(Cc2ccc3ccccc3c2)cc[n+]1Cc1ccc2ccccc2c1,-38.3% (active)
14,COc1cccc(/C=N\NC(=O)c2ccncc2)c1O,55.1%
15,COc1ccc2c(c1)C(=Nc1cc(OC)c(OC)c(OC)c1)C(=O)N2,56.8%
16,COP(=O)(OC)C(c1ccccc1)(c1ccccc1)c1ccccc1,62.8%
17,COc1ccc(N2CCN(CC(=O)N3CCN(c4nnc(-c5ccccc5)c(-c5ccccc5)n4)CC3)CC2)cc1,39%
18,Cc1ccc(/C=C(/C#N)n2nnc3ncccc32)cc1,-19.5% (active)
19,CC(=O)c1nn(-c2ccccc2)c(=Nc2ccccc2)cc1C,55.2%
20,Cc1ccc2nc3c(n2c1)C(=O)C(=O)c1ccccc1-3,-77.2% (active)
